# In PubChem BioAssay (NCI):
# The panel holds about 79,000 compounds, 15% with a hit somewhere; the sample as a whole holds those more often. Unmarked numbers belong to inactive results. Active and inactive are the calls of the source. Cut-off read from the data, not from the text of the source: active = growth inhibition above about 70%; inactive = the rest.
# Key:
# [1] = NCI Yeast Anticancer Drug Screen. Data for the rad50 strain (AID 155);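 note: 0% = growth of vehicle-only cultures of the same strain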; details: S. cerevisiae rad50 strain growth inhibition; at 50.0 µM; hits give high values
# In short: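 Genetically altered yeast (DNA repair pathway); compound treatment; growth inhibition vs vehicle ctrl.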
# [2] = NCI Yeast Anticancer Drug Screen. Data for the mec2-1 strain (AID 157); details: S. cerevisiae mec2-1 strain, at 50.0 µM, hits give high values
# In short: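 mec2-1 yeast strain, carrying an alteration in DNA damage repair or cell cycle control, was exposed to compounds; growth inhibition was measured relative to vehicle-treated controls.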
# [3] = NCI Yeast Anticancer Drug Screen. Data for the sgs1 mgt1 strain (AID 161);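 note: 0% = growth of cultures given vehicle only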; details: S. cerevisiae sgs1 mgt1 strain, at 50.0 µM, hits give high values
# In short: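 This yeast growth screen uses a strain with defined DNA-repair lesions; compound-treated growth is compared with vehicle-treated growth.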
# [4] = NCI Yeast Anticancer Drug Screen. Data for the cln2 rad14 strain (AID 165);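 note: 0% = growth equal to vehicle treated cultures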; details: S. cerevisiae cln2 rad14 strain, at 50.0 µM, hits give high values
# In short: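 Yeast carrying cln2 and rad14 alterations (cell cycle control and DNA damage repair) were exposed to compounds. Growth inhibition was measured against vehicle-treated controls.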
# [5] = NCI Yeast Anticancer Drug Screen. Data for the bub3 strain (AID 167); details: S. cerevisiae bub3 mutant strain, at 50.0 µM, hits give high values
# In short: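 Yeast carrying a defined mutation is treated with each compound, and growth is compared with that of vehicle-exposed cells to give inhibition.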
# [6] = NCI Yeast Anticancer Drug Screen. Data for the mlh1 rad18 strain (AID 175); details: S. cerevisiae mlh1 rad18 strain growth inhibition; at 50.0 µM; hits give high values
# In short: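 Growth inhibition of the yeast strain was measured after compound exposure and expressed relative to vehicle-treated controls. The strain carries defined defects in DNA damage repair.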
SMILES,growth inhibition [1],growth inhibition [2],growth inhibition [3],growth inhibition [4],growth inhibition [5],growth inhibition [6]
c1ccc(CSc2cnnc3ccccc23)cc1,3.9%,-10.8%,6%,-11.1%,14.1%,31.9%
O=C1/C(=C/c2ccc3c(c2)OCO3)CCC1CN1CCOCC1 (stereo unspecified),91.2% (active),94.1% (active),90.8% (active),92.7% (active),90.2% (active),90.5% (active)
CCOC(=O)c1cn(CC)c2ccc3ccsc3c2c1=O,-18.2%,-40.4%,-15.5%,10.2%,-9.4%,-30.9%
N#CC(C(=O)CCC(=O)Nc1ccc(Cl)c(Cl)c1)c1ccc(Cl)cc1 (stereo unspecified),-12.9%,-29.9%,18.1%,15.4%,8.4%,-2.2%
Cc1c(Cl)c2ccc(N(C)C)cc2[nH]c1=O,-2.9%,0.45%,-0.1%,-6.35%,11.2%,7.65%
COc1ccc(CCC(C)(O)c2ccccc2)cc1 (stereo unspecified),11.7%,-1.35%,11.2%,-1.05%,41.9%,-2.55%
O=C1CCc2nc(=O)c3c4ccccc4ccc3n21,3.95%,1.55%,-5.35%,-36.5%,-3.95%,-0.2%
CSCC(=O)c1ccccc1,17.4%,6.55%,9.25%,-6.3%,2.15%,5.3%
OC1[C@H](O)CN(OCc2ccccc2)C[C@@H]1O (stereo partly specified),-13.9%,-2.4%,-15.1%,-20.4%,7.85%,-18.4%
Cc1[nH]c(=O)c2ccccc2c1O,10.6%,-8.15%,-3.7%,6.35%,-17.2%,-1.35%
N#CC1(C#N)C2(c3ccccc3)OC(c3ccccc3)(c3cc4ccccc4cc32)C1(C#N)C#N,1.75%,20.1%,-4.1%,14.1%,8%,29.1%
O=C(OCc1ccccc1)c1ccccc1O,39.1%,16.1%,46.1%,-16.1%,22.8%,57.5%
O=[N+]([O-])c1cc2c3ccccc3c([N+](=O)[O-])cc2c2ccccc12,-10.2%,-14.8%,-8.6%,-15.2%,-10.5%,10.7%
O=C1C=C(Nc2ccc(S(=O)(=O)Nc3ncccn3)cc2)c2ccccc2C1=O,27.4%,41.5%,50.1%,30.8%,18.9%,44.6%
O=C1OC2C(Cl)CC(Cl)CC2C=C1c1cccc([N+](=O)[O-])c1 (stereo unspecified),-3.3%,12.2%,-16.6%,-21.9%,11.8%,-0.4%
COC(=O)C1=C(C(=O)OC)C2C=CC1C1C(Cl)=C(Cl)C21 (stereo unspecified),-12%,-0.95%,-10.7%,21.2%,33.6%,-34%
Nc1[nH]c(=S)[nH]c(=O)c1NS(=O)(=O)c1ccccc1,3.65%,-1.6%,12.6%,-4.85%,-10.2%,18.4%
CCC(=O)Oc1cccc(C)c1,13.8%,-8.4%,2.05%,-10.6%,4.2%,-15.4%
CCC1(N=[N+]=[N-])C(=O)c2ccccc2N(c2ccccc2)C1=O (stereo unspecified),-13.3%,-13%,-18.9%,2.75%,-0.95%,-19.4%
N#Cc1ccc(Nc2cnc3ccc(N)cc3n2)cc1,-41.2%,-37.6%,-43.8%,-25.4%,-25.4%,-54.1%
CC(C)CC(C)(O)C#CC(C)(O)CC(C)C (stereo unspecified),-1.8%,-25.4%,-12.7%,-31.4%,4.55%,-22.2%
